# PubChem BioAssay (Tox21)
# Records with an inconclusive call do not appear. Where a call stands in place of a potency, no number is given. More than one record can exist for a structure, and the calls need not agree. Active and inactive are the calls of the source. Unless noted, the call rests on the fitted dose curve; in most records, active means well fitted curve in the direction sought with a large enough effect in the repeat runs; inconclusive means weak or mixed curves; inactive means no such curve, though single readings can be large; an effect the other way counts as inactive or inconclusive.
# Legend:
# [1] = qHTS assay to identify small molecule agonists of the vitamin D receptor (VDR) signaling pathway - cell viability counter screen (AID 743224); further: series mostly up to about 63 µM; nearly all actives have a fitted effect of over 50% in size
# Procedure, shortened: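 Viability is measured in the same wells as the VDR-bla reporter assay: after 16 h compound treatment and 2 h substrate loading, CellTiter-Glo is added and luminescence read 30 min later.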
# [2] = qHTS assay to identify small molecule antagonists of the vitamin D receptor (VDR) signaling pathway - cell viability counter screen (AID 743225); further: nearly all actives have a fitted effect of over 50% in size
# Procedure, shortened: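 HEK293T VDR-bla; cpd + 1a,25-(OH)2D3 3 nM final, 16 h 37C/5% CO2; B/G FRET substrate 2 h RT; then CellTiter-Glo 30 min RT, luminescence.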
# [3] = qHTS assay to identify small molecule agonists of the NFkB signaling pathway (AID 1159509; active means well fitted curve in the direction sought with a large enough effect in the signal ratio in the repeat runs, not every such curve was filed as active; the % refers to the signal ratio; further: series mostly up to about 61 µM)
# Procedure, shortened: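 ME-180 NFkB-bla, 2,000 cells/well, overnight plating; cpd pinned in DMSO, 5 h 37 C; B/G FRET substrate 1.5 h RT; ex 405, em 460/530 nm.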
# [4] = qHTS assay to identify small molecule agonists of the NFkB signaling pathway - cell viability counter screen (AID 1159515; calls by dose curve; further: series mostly up to about 61 µM; nearly all actives have a fitted effect of over 55% in size)
# Procedure, shortened: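 Multiplexed viability readout: after the 5 hr compound exposure and 1.5 hr FRET substrate step, CellTiter-Glo reagent went into the same NFkB-bla ME-180 wells; ATP luminescence was measured after 30 min at room temperature.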
# [5] = qHTS assay to identify small molecule agonists of the endoplasmic reticulum stress response signaling pathway (AID 1159516; active means well fitted activation curve with a large enough effect in the signal ratio in the repeat runs, not every such curve was filed as active; the % refers to the signal ratio)
# Procedure, shortened: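 Tox21 10K library screened in quantitative HTS format on ESRE-bla HeLa cells, a beta-lactamase reporter under ER stress response element control; 5 hr treatment, FRET read.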
# [6] = qHTS assay to identify small molecule antagonists of the retinoid-related orphan receptor gamma (ROR-gamma) signaling pathway - cell viability counter screen (AID 1159520); further: nearly all actives have a fitted effect of over 50% in size
# Procedure, shortened: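 Tet-on ROR gamma CHO cells were given compounds for 2 hr, then doxycycline hyclate at 1 uM final, and incubated 16 hr at 37 C. Viability was measured as ATP content by CellTiter-Glo luminescence.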
# [7] = qHTS assay to identify small molecule agonists of the AP-1 signaling pathway - cell viability counter screen (AID 1159525; calls by dose curve; further: nearly all actives have a fitted effect of over 55% in size)
# Procedure, shortened: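 AP-1-bla ME-180 cells in Opti-MEM with 0.5% dialyzed FBS, compound exposure 5 h at 37 C in 15-point titration. Viability read in the same wells as ATP content by CellTiter-Glo luminescence, normalised to tetra-n-octylammonium bromide and DMSO controls.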
# [8] = qHTS assay to identify small molecule agonists of the AP-1 signaling pathway (AID 1159526; calls by dose curve)
# [9] = target: Retinoic acid receptor RXR-alpha (Homo sapiens) (UniProt P19793); experiment: qHTS assay to identify small molecule agonists of the RXR signaling pathway (AID 1159527; calls by dose curve; further: nearly all actives have a fitted effect of over 35% in size)
# Procedure, shortened: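 Cells plated at 2,000/well, rested 5 hr at 37 C, pin-dosed with DMSO compound solutions, incubated 16 hr, then loaded with B/G FRET substrate for 2 hr at RT before dual-emission fluorescence reading.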
# [10] = qHTS assay to identify small molecule agonists of the RXR signaling pathway - cell viability counter screen (AID 1159529); further: nearly all actives have a fitted effect of over 50% in size; further: potency means the concentration at half of the fitted maximal effect
# Procedure, shortened: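 Steps: seed RXR-alpha-UAS-bla HEK 293T cells in assay medium containing 2% charcoal-stripped FBS; incubate 5 hr; add compounds in DMSO; incubate 16 hr at 37 C; after the bla read, add CellTiter-Glo and read luminescence at 30 min.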
# [11] = qHTS assay to identify small molecule antagonists of the retinoid acid receptor (RAR) signaling pathway - cell viability counter screen (AID 1159551); further: nearly all actives have a fitted effect of over 35% in size
# Procedure, shortened: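 Cytotoxicity counter screen in C3RL4 cells: 6 h compound exposure with 1 uM retinol (final), viability from cellular ATP by luminescence.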
# [12] = qHTS assay to identify small molecule antagonists of the retinoic acid receptor (RAR) signaling pathway (AID 1159552; further: nearly all actives have a fitted effect of over 50% in size)
# Procedure, shortened: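 Retinol at 1 uM final stimulated RARE-luciferase expression in C3RL4 cells exposed to test compounds for 6 hr at 37 C. Reduced luminescence, read 30 min after detection reagent, indicated pathway antagonism.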
# [13] = qHTS assay to identify small molecule agonists of the retinoic acid receptor (RAR) signaling pathway (AID 1159553)
# Procedure, shortened: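 Agonist activity was scored in C3RL4 cells bearing a retinoic acid response element luciferase construct. Cells were treated with compounds for 6 hr at 37 C, and luciferase signal was measured as luminescence.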
# [14] = qHTS assay to identify small molecule antagonists of the estrogen related receptor (ERR) signaling pathway from Tox21 library - cell viability counter screen (AID 1224834); further: nearly all actives have a fitted effect of over 30% in size
# Procedure, shortened: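 Cytotoxicity of test substances is gauged in the same ERR cells used for the antagonist screen, after 17.5 h of compound treatment at 37 C, by CellTiter-Fluor fluorescence measured after 30 min.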
# [15] = target: Luciferin 4-monooxygenase (Photinus pyralis) (UniProt P08659); experiment: qHTS assay to identify small molecule inhibitors of firefly luciferase (AID 1224835); further: series mostly up to about 120 µM; nearly all actives have a fitted effect of over 25% in size
# Procedure, shortened: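 Biochemical qHTS: compounds run as interplate titrations against purified firefly enzyme, with D-luciferin and ATP each at its KM concentration. Light output recorded by CCD imaging.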
# [16] = qHTS assay to identify small molecule agonists of the constitutive androstane receptor (CAR) signaling pathway - cell viability counter screen (AID 1224836); further: series mostly up to about 92 µM; nearly all actives have a fitted effect of over 45% in size
# Procedure, shortened: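 Cells were seeded and incubated 4 hrs. Compounds were added across 15 concentrations together with PK11195 at 0.75 uM final. Plates were incubated 23 hrs at 37 C. CellTiter-Fluor was added and fluorescence measured.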
# [17] = target: Nuclear receptor ROR-gamma (Homo sapiens) (UniProt P51449); experiment: qHTS assay to identify small molecule antagonists of the retinoid-related orphan receptor gamma (ROR-gamma) signaling pathway (AID 1159521; further: nearly all actives have a fitted effect of over 50% in size; further: potency means the concentration at half of the fitted maximal effect)
# Procedure, shortened: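 Cells were plated, rested 4 h at 37 C, exposed to compounds for 2 h, then given 1 uM final doxycycline hyclate to induce RORγ expression. After 16 h, ONE-Glo luminescence from the ROR response element reporter was measured.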
# Retinoic acid receptor RXR-alpha (Homo sapiens), sequence (P19793 whole entry, looked up): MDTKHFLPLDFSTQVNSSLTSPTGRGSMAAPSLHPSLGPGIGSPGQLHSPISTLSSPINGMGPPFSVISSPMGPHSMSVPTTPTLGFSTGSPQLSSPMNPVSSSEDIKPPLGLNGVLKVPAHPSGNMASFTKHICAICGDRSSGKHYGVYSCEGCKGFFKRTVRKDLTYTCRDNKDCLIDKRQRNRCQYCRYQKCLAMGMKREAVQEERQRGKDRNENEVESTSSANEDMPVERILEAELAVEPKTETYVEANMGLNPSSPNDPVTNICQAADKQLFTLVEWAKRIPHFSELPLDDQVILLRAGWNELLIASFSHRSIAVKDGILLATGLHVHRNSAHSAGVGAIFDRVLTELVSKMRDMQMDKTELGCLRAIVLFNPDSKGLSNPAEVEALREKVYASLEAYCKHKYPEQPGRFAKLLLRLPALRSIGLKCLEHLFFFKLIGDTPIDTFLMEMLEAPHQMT
# Luciferin 4-monooxygenase (Photinus pyralis), sequence (P08659 whole entry, looked up): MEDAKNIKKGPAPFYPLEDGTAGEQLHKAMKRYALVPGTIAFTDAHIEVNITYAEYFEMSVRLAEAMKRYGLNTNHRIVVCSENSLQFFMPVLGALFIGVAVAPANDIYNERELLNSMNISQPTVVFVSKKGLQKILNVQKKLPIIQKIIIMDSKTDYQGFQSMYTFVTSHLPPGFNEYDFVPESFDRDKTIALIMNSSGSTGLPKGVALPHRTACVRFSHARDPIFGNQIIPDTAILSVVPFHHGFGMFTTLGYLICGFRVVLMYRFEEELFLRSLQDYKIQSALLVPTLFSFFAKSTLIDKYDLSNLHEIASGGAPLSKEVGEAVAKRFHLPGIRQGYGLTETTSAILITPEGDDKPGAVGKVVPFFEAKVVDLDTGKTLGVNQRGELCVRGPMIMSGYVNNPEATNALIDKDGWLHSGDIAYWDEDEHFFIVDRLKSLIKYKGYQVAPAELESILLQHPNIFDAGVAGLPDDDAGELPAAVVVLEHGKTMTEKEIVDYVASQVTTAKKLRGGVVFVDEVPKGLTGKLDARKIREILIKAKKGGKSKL
Compound,Potency [1],outcome [2],outcome [3],outcome [4],outcome [5],Potency [6],Potency [7],outcome [8],Potency [9],Potency [10],outcome [11],Potency [12],Potency [13],Potency [14],Potency [15],Potency [16],Potency [17]
COc1ccc(NC(C)=O)cc1N,inactive,inactive,inactive,inactive,inactive,inactive,inactive,inactive,inactive,inactive,inactive,inactive,inactive,inactive,inactive,inactive,–
CCCCC(CC)COC(=O)CS (stereo not drawn),inactive,inactive,inactive,inactive,inactive,inactive,inactive,inactive,inactive,inactive,inactive,inactive,inactive,inactive,inactive,inactive,–
O=C=NCCCCCCN=C=O,inactive,inactive,inactive,inactive,inactive,inactive,–,inactive,inactive,inactive,inactive,inactive,inactive,inactive,inactive,inactive,26.7 µM (active) and inactive
Fc1ccc(Br)cc1,inactive,inactive,inactive,inactive,inactive,inactive,inactive,inactive,inactive,inactive,inactive,inactive,inactive,inactive,inactive,inactive,inactive
O=c1[nH]nnc2ccccc12,inactive,inactive,inactive,inactive,inactive,–,inactive,inactive,inactive,inactive,inactive,–,–,inactive,inactive,inactive,inactive
CC(=O)CC(=O)Nc1ccccc1,inactive,inactive,inactive,inactive,inactive,–,–,inactive,inactive,inactive,inactive,inactive,inactive,inactive,inactive,inactive,–
O=C(O)c1ccc(C(=O)O)cc1,inactive,inactive,inactive,inactive,inactive,–,–,inactive,inactive,inactive,inactive,–,–,inactive,inactive,inactive,inactive
CC1CCC(C(C)C)C(O)C1 (stereo not drawn),inactive,inactive,inactive,inactive,inactive,–,inactive,inactive,inactive,inactive,inactive,inactive,inactive,inactive,inactive,inactive,inactive
C=CCNC(N)=S,inactive,inactive,inactive,inactive,inactive,inactive,inactive,inactive,inactive,38 µM (active) and inactive,inactive,inactive,inactive,inactive,inactive,inactive,–
